In assay [1] the target is MAP/microtubule affinity-regulating kinase 3 (Homo sapiens) (UniProt P27448). The conditions noted are these: at 1 µM.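 Further: reported values are averaged percent inhibition of MARK3.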
Assay [2] has as its target T1, MAP/microtubule affinity-regulating kinase 4 (Homo sapiens) (UniProt Q96L34).
T1 sequence (whole entry): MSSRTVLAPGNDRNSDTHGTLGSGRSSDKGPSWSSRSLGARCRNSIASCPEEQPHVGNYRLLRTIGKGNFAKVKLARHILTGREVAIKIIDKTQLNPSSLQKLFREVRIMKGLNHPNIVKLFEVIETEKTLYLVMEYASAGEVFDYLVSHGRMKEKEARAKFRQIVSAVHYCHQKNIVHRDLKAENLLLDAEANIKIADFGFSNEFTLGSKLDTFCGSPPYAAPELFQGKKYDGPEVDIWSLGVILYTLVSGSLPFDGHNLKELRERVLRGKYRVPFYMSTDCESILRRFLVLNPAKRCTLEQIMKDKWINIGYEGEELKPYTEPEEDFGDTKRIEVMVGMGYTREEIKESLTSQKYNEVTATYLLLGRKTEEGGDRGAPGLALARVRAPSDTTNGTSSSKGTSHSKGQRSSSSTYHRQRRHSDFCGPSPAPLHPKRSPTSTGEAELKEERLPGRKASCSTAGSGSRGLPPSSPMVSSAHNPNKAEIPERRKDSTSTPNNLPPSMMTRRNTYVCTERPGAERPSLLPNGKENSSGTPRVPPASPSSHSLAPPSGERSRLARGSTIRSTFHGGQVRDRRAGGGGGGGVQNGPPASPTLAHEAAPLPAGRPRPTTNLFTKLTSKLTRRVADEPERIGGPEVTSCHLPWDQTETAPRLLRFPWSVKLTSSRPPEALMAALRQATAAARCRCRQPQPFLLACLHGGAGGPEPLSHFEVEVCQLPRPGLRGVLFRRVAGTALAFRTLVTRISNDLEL
The conditions noted are these: at 0.1 µM.

The target in assay [3] is T1, MAP/microtubule affinity-regulating kinase 4 (Homo sapiens). The conditions noted are these: at 1 µM.
Assay [4] concerns the target Maternal embryonic leucine zipper kinase (Homo sapiens) (UniProt Q14680). As to conditions: at 0.1 µM.
For assay [5] the target is unchanged. The conditions noted are these: at 1 µM.
Assay [6] addresses MAP kinase-interacting serine/threonine-protein kinase 1 (Homo sapiens) (UniProt Q9BUB5). As to conditions: at 0.1 µM.
Assay [7] has the same target. The conditions noted are these: at 1 µM.
For assay [8], the target named is MAP kinase-interacting serine/threonine-protein kinase 2 (Homo sapiens) (UniProt Q9HBH9). As to conditions: at 0.1 µM.
Assay [9] has the same target. The conditions noted are these: at 1 µM.
Assay [10] deals with Serine/threonine-protein kinase MARK2 (Homo sapiens) (UniProt Q7KZI7). The conditions noted are these: at 0.1 µM.
Assay [11] has the same target. As to conditions: at 1 µM.
Assay [12] concerns the target PAS domain-containing serine/threonine-protein kinase (Homo sapiens) (UniProt Q96RG2). As to conditions: at 0.1 µM.
Assay [13] shares this target. As to conditions: at 1 µM.
The target in assay [14] is Phosphorylase b kinase gamma catalytic chain, skeletal muscle/heart isoform (Homo sapiens) (UniProt Q16816). As to conditions: at 0.1 µM.
Assay [15] has the same target. As to conditions: at 1 µM.
In assay [16] the target is T2, Phosphorylase b kinase gamma catalytic chain, liver/testis isoform (Homo sapiens) (UniProt P15735).
T2 sequence (whole entry): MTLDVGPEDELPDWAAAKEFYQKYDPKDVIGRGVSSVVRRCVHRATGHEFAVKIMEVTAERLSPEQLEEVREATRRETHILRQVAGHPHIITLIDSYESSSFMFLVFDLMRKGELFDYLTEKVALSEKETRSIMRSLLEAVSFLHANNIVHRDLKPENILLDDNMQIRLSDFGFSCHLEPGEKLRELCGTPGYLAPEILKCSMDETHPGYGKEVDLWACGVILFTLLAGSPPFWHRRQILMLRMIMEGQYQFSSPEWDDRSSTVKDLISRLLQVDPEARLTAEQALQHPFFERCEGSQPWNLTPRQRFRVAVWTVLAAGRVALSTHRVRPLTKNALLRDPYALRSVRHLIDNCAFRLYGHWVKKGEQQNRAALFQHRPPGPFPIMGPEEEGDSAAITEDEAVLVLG
As to conditions: at 0.1 µM.

In assay [17] the target is T2, Phosphorylase b kinase gamma catalytic chain, liver/testis isoform (Homo sapiens). The conditions noted are these: at 1 µM.
Assay [18] concerns the target Serine/threonine-protein kinase pim-1 (Homo sapiens) (UniProt P11309). As to conditions: at 0.1 µM.
Assay [19] has the same target. The conditions noted are these: at 1 µM.
Assay [20] deals with Serine/threonine-protein kinase pim-2 (Homo sapiens) (UniProt Q9P1W9). As to conditions: at 0.1 µM.

Structures are written as SMILES. Several values for one entry are separate records, joined by “and”; a condition that tells them apart may be missing. Equal values may be shown once.

Sequence of MAP kinase-interacting serine/threonine-protein kinase 2 (Homo sapiens) (Q9HBH9 whole entry, looked up): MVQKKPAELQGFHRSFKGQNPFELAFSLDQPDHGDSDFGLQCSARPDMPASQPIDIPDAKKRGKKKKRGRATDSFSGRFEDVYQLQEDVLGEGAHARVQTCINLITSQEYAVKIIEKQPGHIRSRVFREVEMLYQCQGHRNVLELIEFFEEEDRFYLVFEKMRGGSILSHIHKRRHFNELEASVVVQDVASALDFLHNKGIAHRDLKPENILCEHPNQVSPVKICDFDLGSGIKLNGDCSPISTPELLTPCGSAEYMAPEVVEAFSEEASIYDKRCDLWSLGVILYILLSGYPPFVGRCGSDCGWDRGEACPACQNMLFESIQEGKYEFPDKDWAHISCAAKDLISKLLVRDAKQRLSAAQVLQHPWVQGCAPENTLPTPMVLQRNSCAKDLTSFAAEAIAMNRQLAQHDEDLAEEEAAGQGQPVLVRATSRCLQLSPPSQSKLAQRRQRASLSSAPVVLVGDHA
Sequence of PAS domain-containing serine/threonine-protein kinase (Homo sapiens) (Q96RG2 whole entry, the tested form may be a part): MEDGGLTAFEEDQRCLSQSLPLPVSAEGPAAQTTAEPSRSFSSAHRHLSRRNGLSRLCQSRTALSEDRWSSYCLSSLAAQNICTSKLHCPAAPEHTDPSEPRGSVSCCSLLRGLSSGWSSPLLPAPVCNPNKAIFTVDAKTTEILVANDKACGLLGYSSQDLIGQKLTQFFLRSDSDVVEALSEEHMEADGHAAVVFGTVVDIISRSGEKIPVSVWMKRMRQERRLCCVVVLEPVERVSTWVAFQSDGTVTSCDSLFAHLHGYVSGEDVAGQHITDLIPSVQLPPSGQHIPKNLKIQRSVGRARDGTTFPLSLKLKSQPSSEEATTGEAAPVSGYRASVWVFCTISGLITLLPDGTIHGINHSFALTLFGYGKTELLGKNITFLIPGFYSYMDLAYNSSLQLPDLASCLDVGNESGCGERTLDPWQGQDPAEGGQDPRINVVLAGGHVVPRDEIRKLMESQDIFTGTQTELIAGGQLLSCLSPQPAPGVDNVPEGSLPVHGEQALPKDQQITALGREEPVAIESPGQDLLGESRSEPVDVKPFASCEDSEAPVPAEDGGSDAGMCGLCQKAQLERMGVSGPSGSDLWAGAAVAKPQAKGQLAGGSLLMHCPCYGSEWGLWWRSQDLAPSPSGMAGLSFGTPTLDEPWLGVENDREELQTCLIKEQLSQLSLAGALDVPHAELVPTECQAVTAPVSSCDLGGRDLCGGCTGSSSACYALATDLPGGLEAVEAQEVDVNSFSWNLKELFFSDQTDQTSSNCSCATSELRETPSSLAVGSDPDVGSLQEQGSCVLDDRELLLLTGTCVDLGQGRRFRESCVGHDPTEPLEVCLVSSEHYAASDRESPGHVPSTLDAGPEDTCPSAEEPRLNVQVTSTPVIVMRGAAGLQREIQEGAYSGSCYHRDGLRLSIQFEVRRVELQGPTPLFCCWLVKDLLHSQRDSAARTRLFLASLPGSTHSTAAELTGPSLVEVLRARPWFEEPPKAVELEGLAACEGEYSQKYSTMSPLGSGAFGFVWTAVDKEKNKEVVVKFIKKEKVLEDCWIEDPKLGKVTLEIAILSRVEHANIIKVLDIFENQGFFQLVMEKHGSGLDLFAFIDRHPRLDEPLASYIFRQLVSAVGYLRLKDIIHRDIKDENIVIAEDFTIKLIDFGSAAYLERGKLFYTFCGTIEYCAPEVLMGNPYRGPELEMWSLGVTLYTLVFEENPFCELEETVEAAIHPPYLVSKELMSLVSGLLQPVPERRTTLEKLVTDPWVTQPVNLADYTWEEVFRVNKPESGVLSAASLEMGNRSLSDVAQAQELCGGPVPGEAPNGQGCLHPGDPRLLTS
Sequence of Serine/threonine-protein kinase pim-1 (Homo sapiens) (P11309 whole entry, looked up): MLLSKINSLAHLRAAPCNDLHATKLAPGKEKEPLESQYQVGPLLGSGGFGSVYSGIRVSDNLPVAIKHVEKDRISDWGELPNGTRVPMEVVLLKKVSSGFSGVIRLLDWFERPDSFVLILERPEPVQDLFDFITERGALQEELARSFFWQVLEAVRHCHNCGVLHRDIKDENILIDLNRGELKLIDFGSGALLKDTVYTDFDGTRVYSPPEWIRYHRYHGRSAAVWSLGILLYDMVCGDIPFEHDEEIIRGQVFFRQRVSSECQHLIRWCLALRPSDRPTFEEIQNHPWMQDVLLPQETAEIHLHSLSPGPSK
Sequence of MAP/microtubule affinity-regulating kinase 3 (Homo sapiens) (P27448 whole entry, looked up): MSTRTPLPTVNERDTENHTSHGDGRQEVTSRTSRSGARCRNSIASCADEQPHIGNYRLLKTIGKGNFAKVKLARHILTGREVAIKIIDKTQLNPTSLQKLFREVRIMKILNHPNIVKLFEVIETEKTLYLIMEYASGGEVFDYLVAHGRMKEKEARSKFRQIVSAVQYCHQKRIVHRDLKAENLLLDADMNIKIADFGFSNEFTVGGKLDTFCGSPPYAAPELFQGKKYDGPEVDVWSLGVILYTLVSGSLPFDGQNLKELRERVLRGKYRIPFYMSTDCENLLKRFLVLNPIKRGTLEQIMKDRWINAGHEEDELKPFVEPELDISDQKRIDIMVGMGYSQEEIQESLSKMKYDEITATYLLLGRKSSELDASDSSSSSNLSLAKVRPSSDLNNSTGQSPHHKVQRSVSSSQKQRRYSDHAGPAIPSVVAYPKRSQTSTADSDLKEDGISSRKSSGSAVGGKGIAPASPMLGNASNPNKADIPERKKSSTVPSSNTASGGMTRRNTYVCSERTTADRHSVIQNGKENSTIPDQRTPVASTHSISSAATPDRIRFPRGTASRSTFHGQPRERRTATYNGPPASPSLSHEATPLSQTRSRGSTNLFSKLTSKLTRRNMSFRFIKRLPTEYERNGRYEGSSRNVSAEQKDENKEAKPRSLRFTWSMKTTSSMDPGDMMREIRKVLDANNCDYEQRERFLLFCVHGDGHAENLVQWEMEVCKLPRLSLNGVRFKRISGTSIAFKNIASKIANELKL
Sequence of Serine/threonine-protein kinase MARK2 (Homo sapiens) (Q7KZI7 whole entry): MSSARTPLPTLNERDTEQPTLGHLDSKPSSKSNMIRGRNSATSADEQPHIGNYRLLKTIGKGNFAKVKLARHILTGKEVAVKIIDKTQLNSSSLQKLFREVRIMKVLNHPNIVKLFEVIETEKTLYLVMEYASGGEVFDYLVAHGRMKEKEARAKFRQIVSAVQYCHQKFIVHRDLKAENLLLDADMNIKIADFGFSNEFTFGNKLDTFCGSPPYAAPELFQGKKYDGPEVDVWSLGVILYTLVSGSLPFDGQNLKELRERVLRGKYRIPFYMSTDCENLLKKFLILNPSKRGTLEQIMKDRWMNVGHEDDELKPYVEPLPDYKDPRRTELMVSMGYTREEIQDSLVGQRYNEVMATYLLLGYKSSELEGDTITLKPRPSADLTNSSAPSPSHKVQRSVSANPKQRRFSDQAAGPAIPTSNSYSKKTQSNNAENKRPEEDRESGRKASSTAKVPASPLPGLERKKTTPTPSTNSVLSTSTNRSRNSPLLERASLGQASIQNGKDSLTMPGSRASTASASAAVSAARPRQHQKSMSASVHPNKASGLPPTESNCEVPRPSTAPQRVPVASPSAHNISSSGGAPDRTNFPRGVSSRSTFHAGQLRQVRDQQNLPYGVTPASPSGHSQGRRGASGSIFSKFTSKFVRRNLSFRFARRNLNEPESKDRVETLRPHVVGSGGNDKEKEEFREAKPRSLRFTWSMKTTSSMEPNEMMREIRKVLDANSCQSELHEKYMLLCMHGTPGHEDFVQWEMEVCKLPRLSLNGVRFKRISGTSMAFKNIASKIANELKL
Sequence of Phosphorylase b kinase gamma catalytic chain, skeletal muscle/heart isoform (Homo sapiens) (Q16816 whole entry, looked up, canonical isoform): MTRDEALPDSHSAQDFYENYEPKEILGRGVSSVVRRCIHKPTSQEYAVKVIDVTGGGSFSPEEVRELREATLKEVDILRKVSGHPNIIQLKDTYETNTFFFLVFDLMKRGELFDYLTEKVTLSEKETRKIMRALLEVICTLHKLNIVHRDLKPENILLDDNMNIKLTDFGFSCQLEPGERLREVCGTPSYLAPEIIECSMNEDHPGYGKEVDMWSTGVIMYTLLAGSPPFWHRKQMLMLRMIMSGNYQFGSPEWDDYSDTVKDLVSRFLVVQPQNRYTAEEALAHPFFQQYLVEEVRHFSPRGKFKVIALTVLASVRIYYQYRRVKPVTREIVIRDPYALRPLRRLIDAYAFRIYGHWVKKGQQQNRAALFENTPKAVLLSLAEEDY
Sequence of MAP kinase-interacting serine/threonine-protein kinase 1 (Homo sapiens) (Q9BUB5 whole entry, looked up): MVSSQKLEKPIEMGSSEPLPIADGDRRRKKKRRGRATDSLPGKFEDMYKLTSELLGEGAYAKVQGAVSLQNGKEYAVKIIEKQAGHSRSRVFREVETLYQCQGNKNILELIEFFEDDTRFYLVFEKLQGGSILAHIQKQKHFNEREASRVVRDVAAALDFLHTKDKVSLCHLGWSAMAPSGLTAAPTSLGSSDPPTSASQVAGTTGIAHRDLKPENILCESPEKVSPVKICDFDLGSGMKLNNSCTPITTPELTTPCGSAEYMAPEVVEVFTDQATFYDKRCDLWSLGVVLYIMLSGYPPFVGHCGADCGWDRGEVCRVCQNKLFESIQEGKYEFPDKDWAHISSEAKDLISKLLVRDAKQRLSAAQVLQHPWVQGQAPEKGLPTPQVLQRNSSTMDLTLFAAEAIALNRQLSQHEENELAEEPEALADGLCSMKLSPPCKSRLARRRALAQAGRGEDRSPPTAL
Sequence of Serine/threonine-protein kinase pim-2 (Homo sapiens) (Q9P1W9 whole entry, looked up): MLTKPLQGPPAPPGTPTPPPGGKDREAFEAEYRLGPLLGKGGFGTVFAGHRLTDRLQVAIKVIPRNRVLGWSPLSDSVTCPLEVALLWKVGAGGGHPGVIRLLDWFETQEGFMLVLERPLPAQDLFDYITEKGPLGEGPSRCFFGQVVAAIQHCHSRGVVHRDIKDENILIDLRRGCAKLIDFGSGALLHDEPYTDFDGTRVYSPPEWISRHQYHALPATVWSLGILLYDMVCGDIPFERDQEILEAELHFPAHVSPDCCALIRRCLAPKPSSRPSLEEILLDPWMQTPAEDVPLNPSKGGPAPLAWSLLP

By inhibition is commonly meant the relative decrease from the control value, in per cent. Turning to `CNC(=O)c1sc(-n2cnc3cc(OC)c(OC)cc32)cc1OCc1ccccc1C(F)(F)F`, the inhibition came out at 3.64% in assay [1]; 2.02% in assay [2]; 3.13% in [3]; 2.63% in [4]; 2% in assay [5]; 3.25% in [6]. The inhibition in [7] is 4.03%; in assay [8], 0.55%; in assay [9], 2.13%; in [10] it was -0.7%; in assay [11], 1.67%; in assay [12], 0.35%. The inhibition in [13] is 0.79%; in [14], 4.21%; in assay [15], 3.69%; in [16], 5.8%; in assay [17], 5.01%; in assay [18], -0.73%. Besides, the inhibition in assay [19] was -0.07%; in assay [20], 0.37%.

Take `CC(C)c1ccc(-c2cc(-c3c[nH]nc3-c3ccccn3)ccn2)cc1`: the inhibition in assay [1] was 0.71%; in assay [2] it was -0.28%; in assay [3], 0.5%; in assay [4] it was 1.44%; in [5] it was 3.48%; in [6], 1.48%. Besides, the inhibition in [7] is 3.11%; in assay [8], 0.97%; in assay [9], 2.83%; in assay [10] it was -2.82%; in assay [11] it was -0.26%; in assay [12], -0.36%. Further, the inhibition in assay [13] was -1.24%; in assay [14] it was 0.46%; in assay [15], 1.25%; in assay [16], -0.69%; in [17] it was -0.76%; in assay [18], 0.3%. In addition, the results for the inhibition in assay [19] and in assay [20] were -0.2% and -0.34%, respectively.

`Nc1ncnc2occ(-c3ccc(NC(=O)Nc4cc(C(F)(F)F)ccc4F)cc3)c12`: the inhibition is 2.97% and -0.26% in assay [1]; 0.43% and 1.7% in assay [2]; 2.95% and 1.13% in assay [3]; -6.51% and -4.36% in assay [4]; 6.91% and 2.48% in [6]; 30% and 16.5% in assay [7]. The inhibition in assay [8] is 7.71% and 2.55%; in assay [9], 40.3% and 28.8%; in [10] it was -0.86% and -0.02%; in assay [11], 2.65% and 0.89%; in assay [12], 0.79% and 0.18%; in assay [13], 0.2% and -0.5%. Further, the inhibition in [14] is 0.08% and -0.25%; in assay [15], 4.52% and 6.47%; in assay [16], 2.69% and -2.51%; in assay [17] it was -1.12% and -5.1%; in [18], 0.97% and 0.53%; in assay [19], 1.19% and 2.46%. Besides, the inhibition in assay [20] was 0.22% and 0.7%.

On to `CN(C)CCNC(=O)Nc1ccc(N(C)c2ccnc(Nc3ccc(CS(C)(=O)=O)cc3)n2)cc1`, for which the inhibition in assay [1] is 6.62%; in assay [2], 1.9%; in assay [3] it was 8.9%; in [4], 4.26%; in assay [5], 16.1%; in assay [6], 1.51%. Also, the inhibition came to 3.79% in assay [7]; 0.95% in assay [8]; 5.14% in assay [9]; 2.5% in assay [10]; 7.11% in assay [11]; 1.26% in [12]. Moreover, the inhibition in [13] was -0.25%; in assay [14] it was 2.14%; in assay [15] it was 4.59%; in assay [16] it was 4.64%; in assay [17], 1.59%; in assay [18], 1.06%. In addition, the inhibition in assay [19] was 1.39%; in assay [20] it was 0.27%.

Regarding `O=C(O[C@H]1CN[C@H](C#Cc2cc3ncnc(Nc4ccc5c(ccn5Cc5cc(F)ccc5F)c4)c3s2)C1)N1CCOCC1`, the inhibition came to 1.49% in assay [1]; 2.82% in [2]; 0.75% in [3]; 5.51% in assay [4]; 5.23% in [5]; 2.17% in [6]. In addition, the inhibition in assay [7] was 5.94%; in [8], 1.3%; in assay [9] it was 1.83%; in assay [10] it was 0.88%; in assay [11], -0.27%; in [12], 0.1%. The inhibition in [13] is -1.39%; in assay [14], 3.09%; in [15], 4.72%; in [16], 4.96%; in assay [17] it was 2.49%; in [18] it was 0.84%. Further, the inhibition worked out at 0.83% in [19] and 0.44% in [20].

For `COC(=O)Nc1nc2ccc(Oc3ccc(NC(=O)Nc4cc(C(F)(F)F)ccc4F)cc3)cc2s1`, the inhibition in assay [1] is -0.18%; in assay [2], -0.51%; in assay [3], 0.37%; in [4], 1.63%; in [5], 3.51%; in assay [6], 4.79%. Also, the inhibition is 15.7% in [7]; 2.41% in assay [8]; 7.88% in assay [9]; -8.34% in [10]; -0.26% in assay [11]; -0.29% in assay [12]. The inhibition in [13] is -0.57%; in [14], -9.77%; in assay [15] it was 1.81%; in [16], -0.83%; in assay [17], -1.17%; in [18], 0.9%. In addition, the inhibition in [19] was 1.19%; in assay [20], -0.21%.

On to `COc1ccc(-c2nn3ncccc3c2-c2ccnc(Nc3ccc(F)c(F)c3)n2)cc1`, for which the inhibition in [1] came to 10.5%; in [2] it was 1.45%; in assay [3], 1.84%; in [4], 3.07%; in [5], 4.64%; in [6], 2.98%. Moreover, the inhibition in assay [7] is 6.32%; in assay [8], 2.16%; in assay [9], 6.26%; in assay [10] it was 0.52%; in [11], 0.59%; in assay [12], 1.16%. For the same compound, the inhibition in [13] was determined as 1.41%; in [14], 8.48%; in assay [15], 10.2%; in assay [16], 4.94%; in assay [17] it was 9.5%; in assay [18], 0.43%. For the same compound, the results for the inhibition in assay [19] and in assay [20] were 0.69% and 1.57%, respectively.

The record behind these values is ChEMBL document CHEMBL1961873, “Compounds: GSK PKIS; Assays: Nanosyn kinase panel” (2012).
